# Sampled rows, rich in hits. Any-hit rate of the full collection: about 4.1%.
# hcDAF-12 act: H. contortus DAF-12 activation, primary screen; 1.4% of 370,000 active; activation, % at 6.8 µM; AID 652067; HEK293 hcDAF-12 lit1-tk-luc reporter, luminescence; 0% DMSO, 100% Δ7-dafachronic acid;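 active = activation above the mean of all tested compounds plus 3 SD, cut at about 5.5% in these data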;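 note: 100% = response to 3 µM Δ7-dafachronic acid high control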
# ssDAF-12 act: activators of S. stercoralis DAF-12 nuclear receptor | HEK293 ssDAF-12/GRIP1 lit1-tk-luc reporter, luminescence; % of 3 µM dafachronic acid response | activation, % at 6.8 µM | 1% of 370,000 active | AID 652126;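 active = activation above the mean over all tested compounds plus 3 SD, cut at about 0.9% in these data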;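 note: 0% = DMSO-only wells and 100% = 3 µM delta7-dafachronic acid wells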
# hgDAF-12 ag: hgDAF-12 agonism, primary luciferase screen; HEK293 GAL4-hgDAF12 UAS-luciferase reporter, agonist luminescence; normalized to butyrate control; 1.8% of 370,000 active; activation, % at 6.8 µM;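 active = activation above a cutoff set at the mean of all screened compounds plus 3 SD, cut at about 10% in these data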;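 note: 0% = DMSO wells and 100% = sodium butyrate wells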
# DAX1 inh-1: NR0B1 (DAX1) inhibition | 0.99% of 340,000 active | HEK293 Gal4-DAX1 luciferase reporter, luminescence | P51843 | inhibition, % at 6.75 µM | AID 504766;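 active = inhibition above the mean over all tested compounds plus 3 SD, cut at about 4.2% in these data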;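 note: 0% = DAX1-transfected cells with DMSO and 100% = empty-vector control cells with DMSO; inhibition shows as a rise in luminescence from relieved DAX1 repression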
# Target sequence (P51843 207-470 limits assumed): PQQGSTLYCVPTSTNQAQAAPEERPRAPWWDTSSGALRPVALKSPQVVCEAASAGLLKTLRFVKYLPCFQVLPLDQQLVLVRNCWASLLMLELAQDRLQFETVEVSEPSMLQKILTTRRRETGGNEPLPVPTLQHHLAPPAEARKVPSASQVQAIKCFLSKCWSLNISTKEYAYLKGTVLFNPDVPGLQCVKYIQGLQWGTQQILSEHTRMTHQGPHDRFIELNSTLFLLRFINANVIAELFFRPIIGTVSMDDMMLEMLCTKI
# DAX1 inh-2: DAX1 (NR0B1) inhibition, primary screen; HEK293T StAR-luciferase reporter, SF-1/DAX-1 repression relief; inhibition, % at 6.8 µM; 1.1% of 370,000 active; AID 652010;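 active = inhibition above the mean over all tested compounds plus 3 SD, cut at about 3.6% in these data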;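 note: 0% = DAX-1 cells with DMSO and 100% = cells lacking DAX-1 with DMSO; higher inhibition means more luminescence from relief of DAX-1 repression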
# The depositor's hits bear a star; / = no result shown.
SMILES,hcDAF-12 act,ssDAF-12 act,hgDAF-12 ag,DAX1 inh-1,DAX1 inh-2
Oc1ccc(-c2csc(-c3cccnc3)n2)cc1O,-0.2,0.3,13.0*,1.1,1.1
CC(=O)Oc1cccc(NC(=O)c2cccc(C(=O)Nc3cccc(OC(C)=O)c3)c2)c1,-0.8,-1.2,-0.4,-0.2,-0.5
CCc1ccc2nc3sc(C(=O)O)cc3cc2c1,6.1*,-0.9,6.8,0.2,2.5
CC(C)c1ccccc1NC(=O)COC(=O)COc1ccccc1[N+](=O)[O-],-1.3,1.9*,2.5,2.8,-0.5
O=C(C1CC1)N1CCC(C(O)(c2ccccc2)c2ccccc2)CC1,-0.5,-1.4,-0.5,5.1*,-0.5
CN=C1S/C(=C/c2cc(C)n(-c3cc(C)ccc3OC)c2C)C(=O)N1C,-3.3,-2.4,-3.4,/,/
CN(C)CCN(C(=O)c1ccc2ccccc2c1)c1nc2cc3c(cc2s1)OCCO3,1.3,0.1,7.8,0.9,3.7*
O=C(NCCO)c1nc2ccccc2s1,4.0,1.0*,1.2,-0.3,0.1
CSCCC(NS(=O)(=O)c1ccc2c(c1)oc(=O)n2C)C(=O)NC1CCC(C)CC1 (stereo unspecified),-2.9,-1.2,1.3,-0.5,3.7*
COc1ccc(S(=O)(=O)N2N=C(c3ccc(NS(C)(=O)=O)cc3)CC2c2ccco2)cc1 (stereo unspecified),5.6*,1.3*,2.2,2.3,0.7
CCCCC(=O)Nc1cccc(-c2cn3ccccc3n2)c1,1.9,-1.4,8.1,0.8,1.5
CN(C)CCCN(C(=O)c1ccc2ccccc2c1)c1nc2cc3c(cc2s1)OCO3,-2.2,-0.9,0.0,0.3,3.4
COC(=O)CCC(=O)OC,1.9,-1.1,-0.2,4.4*,0.0
CCCC(=O)OC12CCCN(C1)/C(=C/c1cccc(N(C)C)c1)C2 (stereo unspecified),-1.2,-1.1,0.9,/,-0.2
COc1ccc(CCNC(=O)CC2C(=O)NCCN2CC(C)(C)C)cc1 (stereo unspecified),0.1,-0.5,0.7,-0.8,0.5
Cc1cc2nc(/C=C/c3nc4cc(C)c(C)cc4[nH]3)[nH]c2cc1C,0.3,-0.4,0.2,-0.3,0.0
Cc1ccc(-c2nc3cc(C)c(Br)c(C)n3c2Cc2ccsc2)cc1,5.3,1.5*,9.0,/,3.7*
O=C(CSc1nnc(NC(=O)c2ccccc2F)s1)Nc1ccccc1F,1.7,-1.6,12.6*,2.5,3.4
CCCn1nnnc1SCC(=O)NC1CCCC1,0.3,-0.2,0.2,0.1,-0.2
O=C(Nc1ccc2cn[nH]c2c1)c1ccc(Cl)c(S(=O)(=O)N2CCOCC2)c1,6.5*,-0.4,5.5,1.9,1.1
O=C(NNc1nc2ccccc2s1)Nc1ccc(F)cc1,4.5,0.1,9.7,6.0*,1.4
CCOC(=O)C1CCN(C(=O)C(C)(C)NC(=O)Nc2ccc(Cl)cc2Cl)CC1,-1.0,-1.2,-2.8,/,/
COc1ccc(NC(=O)CSc2nc3c([nH]c4ccccc43)c(=O)n2C)c(OC)c1,4.6,0.9*,0.9,1.4,1.1
CCCCc1nc2cc(C(=O)N3CCCCC3C(=O)OC)ccc2o1 (stereo unspecified),-0.9,-0.2,12.2*,1.0,4.2*
COc1ccc(OC)c(/C=C/C(=O)Nc2ccc3c(c2)CCC3)c1,-3.6,-1.4,3.7,-1.0,-0.3
SMILES,hcDAF-12 act,ssDAF-12 act,hgDAF-12 ag,DAX1 inh-1,DAX1 inh-2
O=C(Nc1ccc2oc(=O)ccc2c1)c1cc2ccccc2o1,4.0,-0.5,5.7,2.2,-0.4
CC(OC(=O)c1ccc2c(c1)C(=O)N(Cc1ccncc1)C2=O)C(=O)Nc1cccc(Cl)c1Cl (stereo unspecified),2.8,-1.3,-1.1,0.9,0.2
CC(=O)c1ccc(-c2cccc3nccn23)cc1,-2.5,-0.8,1.6,/,0.7
CCc1noc(C)c1C(=O)Nc1nc2ccc(F)cc2s1,3.3,0.5,10.1,0.8,3.9*
O=C(NCC1OCCc2ccccc21)c1cc(COc2c(F)cccc2F)on1 (stereo unspecified),-0.7,-1.1,1.9,0.6,-0.6
COC[C@@H]1CCCN1c1cccc2c1S(=O)(=O)N1CC[C@H](C1)O2,0.3,-0.4,-3.2,/,-0.4
O=C(NC1CCCCN(Cc2cccc(Cl)c2)C1=O)c1ccc(F)cc1 (stereo unspecified),0.9,-1.6,-1.8,/,-0.9
COc1cccc(-c2ccc(SCc3ccccn3)nn2)c1,2.0,0.5,11.8*,0.5,2.5
NNC(=O)c1ccc(COc2ccc3c(c2)CCC3)o1,-0.7,-0.8,11.2*,1.3,0.2
CSCCC(NC(=O)c1ccc(Cl)cc1)C(=O)OCC(=O)NCc1ccco1 (stereo unspecified),0.5,-0.7,-0.5,-0.6,0.8
COc1ccc(/C=N/n2c(C)nc3ccccc3c2=O)cc1,-1.4,-0.5,1.6,-0.4,0.4
Cc1ccc(NC(=O)Cc2nnc(SCC(=O)NC3CCCC3)n2C)cc1,6.3*,-0.8,-1.0,0.1,0.3
Nc1ccccc1S(=O)(=O)NC1=NCCCCC1,0.5,-0.4,-2.8,4.4*,-0.2
COc1ccc(OCCSc2nc3nc(C)cc(C)n3n2)cc1,-1.2,-2.2,-3.6,1.9,0.0
Cc1nc2c(-c3ccc(Cl)cc3)cnn2c2c1CCC2,3.1,2.1*,3.4,-0.2,-0.1
C[C@@H](O[Si](c1ccccc1)(c1ccccc1)C(C)(C)C)[C@H]1C(=O)N[C@H](Cc2cn(S(=O)(=O)c3ccccc3)c3ccccc23)C(=O)N1C,0.0,-1.9,0.8,/,/
CN(c1cccc(Cl)c1)S(=O)(=O)c1cccc(C(=O)NN2CCOCC2)c1,1.2,-0.6,-2.0,0.5,-0.8
Cc1ccc(CN(C)C(=O)C2CCN(C(=O)Nc3ccccc3)CC2)o1,1.3,-0.3,-1.8,-0.1,1.7
COc1ccc(-c2cc(-c3ccc(Cl)cc3)n[nH]2)c(O)c1,5.1,-0.3,11.3*,5.4*,2.1
COc1ccc(OC)c(S(=O)(=O)N2CCC(c3cn4ccccc4n3)CC2)c1,-1.7,-1.6,-0.8,/,-1.7
COCCCn1c(=O)c2sccc2n(Cc2ccc(C)cc2)c1=O,-0.8,1.0*,-1.8,0.5,0.0
Cc1cccnc1NC(=O)COc1ccc2oc3c(c2c1)CCCC3,0.5,-1.3,-0.7,-0.1,-0.4
Cc1cc(C)nc(NC(=O)/C=C/c2ccc3c(c2)OCO3)c1,2.6,-0.2,9.8,1.4,4.2*
CCCCc1ccc2nc(NC(=O)c3ccc(Br)o3)sc2c1,0.9,-0.7,10.6*,/,/
CCOC(=O)c1cn(Cc2ccc(C)cc2)nn1,5.8*,-0.6,-2.3,-1.2,-0.5
Clc1ccc2nc(CSc3nncn3-c3ccccc3)cn2c1,-2.1,-2.1,-1.3,0.5,0.4
CC1(C(=O)OCc2cc(=O)n3cc(Br)ccc3n2)CC1(Cl)Cl (stereo unspecified),1.9,-0.2,11.3*,0.4,3.2
COC(=O)c1cc(-c2ccc(C)cc2)c(=O)n2c1CCC2,2.3,0.2,3.4,/,-2.2

# Bioassay records as filed in PubChem BioAssay.
